Our source for the Potency and outcome values is PubChem BioAssay (Tox21).

Test [1] in a line: Nuclear factor erythroid 2-related factor 2/antioxidant responsive element (Nrf2/ARE) small molecule agonists: qHTS cell viability counter screen in human keratinocytes (AID 1919968; active means well fitted curve in the direction sought with a large enough effect in the repeat runs; an effect the other way counts as inactive or inconclusive; further: nearly all actives have a fitted effect of over 55% in size). In a few lines:
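After a 5 h attachment period, ARE-reporter keratinocytes were dosed with compounds in DMSO and then cultured 23 h at 37 C. Cell viability came from CellTiter-Fluor signal read after a further 1 h.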

Test [2] in a line: Nuclear factor erythroid 2-related factor 2/antioxidant responsive element (Nrf2/ARE) small molecule agonists: luciferase reporter gene qHTS assay in human keratinocytes (AID 1919969). Further: nearly all actives have a fitted effect of over 35% in size. Further: potency means the concentration at half of the fitted maximal effect.
In test [3] the target is Gonadotropin-releasing hormone receptor (Homo sapiens) (UniProt P30968). Nature of the test: Human gonadotropin-releasing hormone receptor (GnRHR) small molecule agonists, calcium flux assay in GnRHR-HEK293 cells (AID 1920063). Further: nearly all actives have a fitted effect of over 35% in size. Summed up: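 We seeded human GnRHR-expressing HEK293 cells for 18 hours, loaded them with calcium dye for an hour at 37 C, added test compounds, and recorded fluorescence intensity kinetically for three minutes.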
Background: A change in cytosolic calcium serves as a functional read-out for many receptors and channels.

For test [4], the target named is KiSS-1 receptor (Homo sapiens) (UniProt Q969F8). Nature of the test: Human kisspeptin (KISS1R) small molecule agonists, calcium flux assay in KISS1R-HEK293 cells (AID 1920064; active means well fitted curve in the direction sought with a large enough effect in the repeat runs; an effect the other way counts as inactive or inconclusive). Summed up: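 Kinetic calcium assay, 1 s sampling over 3 min at Ex/Em 480/540, in HEK293 cells engineered with human KISS1R; compounds delivered in DMSO after 1 h dye loading.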
Test [5] is described as follows: G protein-coupled receptor (GPCR) small molecule agonists, calcium flux assay: HEK293 wild type cell line counter screen (AID 1920065). In a few lines: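 Calcium-sensitive dye, loaded 1 h at 37 C into cells cultured 18 h, reports compound-evoked calcium release as fluorescence (Ex/Em 480/540), measured over 3 min. Agonist mode; 15-point titrations, triplicate.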

Test [6] is described as follows: p53 small molecule agonists, cell-based qHTS assay with human liver microsomes (AID 1963577). Summed up: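 Fluorescence of the beta-lactamase reporter in p53RE-bla cells, detected with LiveBLAzer substrate (2 h, room temperature, dark), served as the read-out after 16 h compound exposure at 37 C with human liver microsomes and NADPH, each 0.5 mg/mL final.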
For orientation: In qHTS, concentration-response curves come from the screen itself.

Test [7] in a line: p53 small molecule agonists, cell-based qHTS assay with rat liver microsomes (AID 1963578). Summed up: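 Cells carrying a p53 response element–beta-lactamase reporter were plated and rested 5 h, then dosed with compound in DMSO plus rat liver microsomes and NADPH, each at 0.5 mg/mL final. After 16 h at 37 C, LiveBLAzer substrate was added for 2 h.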
Test [8] in a line: p53 small molecule agonists, cell-based qHTS assay with human liver microsomes: qHTS cell viability counter screen (AID 1963579). Further: nearly all actives have a fitted effect of over 45% in size. Summed up: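 Cytotoxicity counter screen: p53RE-bla, 4,000 cells/well; 5 h settle, 37 C/5% CO2; cpd + HLM 0.5 mg/mL + NADPH 0.5 mg/mL (final); 16 h, 37 C; CellTiter-Glo, 30 min RT, luminescence.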
The nature of test [9]: p53 small molecule agonists, cell-based qHTS assay with rat liver microsomes: qHTS cell viability counter screen (AID 1963580). Further: nearly all actives have a fitted effect of over 45% in size. Summed up:
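HCT-116 p53RE-bla, 4,000 cells/well, 5 h pre-incubation; cpd + rat liver microsomes 0.5 mg/mL + NADPH 0.5 mg/mL (final); 16 h, 37 C; CellTiter-Glo, 30 min RT; luminescence.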

Test [10] can be described thus: p53 small molecule agonists, cell-based qHTS assay: qHTS cell viability counter screen (AID 1963581). Further: nearly all actives have a fitted effect of over 45% in size. Summed up: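 Following 5 h attachment, HCT-116 p53RE-bla cells took up compound for 16 h at 37 C; the reporter was read with B/G FRET substrate (2 h RT), and viability then via CellTiter-Glo ATP luminescence.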
A short description of test [11]: p53 small molecule agonists, cell-based qHTS assay (AID 1963582; active means well fitted activation curve with a large enough effect in the signal ratio in the repeat runs, not every such curve was filed as active; the % refers to the signal ratio). In a few lines:
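In this cell-based concentration-response screen, a p53 response element drives beta-lactamase; cells received DMSO-borne compounds after 5 h culture and were incubated a further 16 h before FRET substrate development.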

Test [12] concerns the target 5-hydroxytryptamine receptor 2A (Homo sapiens) (UniProt P28223). Description: 5-hydroxytryptamine receptor 2A (HTR2A) small molecule antagonists, cell-based qHTS assay (AID 1963586). Further: nearly all actives have a fitted effect of over 45% in size. Further: potency means the concentration at half of the fitted maximal effect. In a few lines: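 Antagonist-mode intracellular calcium assay: DOI (4 nM) added after 5 min compound pre-incubation at room temperature to dye-loaded HTR2A-CHO cells. Fluorescence followed for 3 min, sampled every second.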

The target is the same in test [13]. Description: 5-hydroxytryptamine receptor 2A (HTR2A) small molecule agonists, cell-based qHTS assay (AID 1963587). Further: nearly all actives have a fitted effect of over 30% in size. Summed up: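 Kinetic calcium-flux fluorescence (2 min, 1 sec intervals) after compound addition in agonist mode. HTR2A-CHO cells were cultured 18 h, then dye-loaded 1 h at 37 C.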
Test [14] concerns the target Muscarinic acetylcholine receptor M1 (Homo sapiens) (UniProt P11229). Description: Cholinergic receptor muscarinic 1 (CHRM1) small molecule agonists, cell-based qHTS assay (AID 1963589). Further: nearly all actives have a fitted effect of over 35% in size. Summed up: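 Measures agonist-induced intracellular calcium rise. Stable human CHRM1 CHO line, 1 h dye load at 37 C, compounds from DMSO, kinetic fluorescence read.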
The nature of test [15]: cAMP Responsive Elements (CRE) small molecule agonists, cell-based qHTS assay (AID 1963590). In a few lines: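 A CRE-responsive beta-lactamase reporter in HEK 293T cells was used. Treatment ran 3 h at 37 C; detection used LiveBLAzer B/G FRET substrate for 2 h at room temperature.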
A short description of test [16]: cAMP Responsive Elements (CRE) small molecule antagonists, cell-based qHTS assay (AID 1963591; active means well fitted inhibition curve with a large enough effect in the signal ratio in the repeat runs, not every such curve was filed as active; the % refers to the signal ratio). Summed up:
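HEK293T cells carrying a CRE-driven beta-lactamase reporter receive compound and NKH477 (0.25 uM final) for 3 h. Fluorescence from LiveBLAzer B/G FRET substrate is read after 2 h at room temperature.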

Test [17] concerns the target D(2) dopamine receptor (Homo sapiens) (UniProt P14416). Description: Dopamine D2 receptor (DRD2) small molecule agonists, cell-based qHTS assay (AID 1963594). Further: nearly all actives have a fitted effect of over 35% in size. In a few lines:
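cAMP accumulation in DRD2-HEK293 cells measured by HTRF after 1 h detection; compounds added 10 min before NKH477 (200nM […]) forskolin-analogue stimulation, 30 min at room temperature, with Ro20-1724 present at 0.1 mM final.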

The target is the same in test [18]. Nature of the test: Dopamine D2 receptor (DRD2) small molecule antagonists, cell-based qHTS assay (AID 1963595; active means well fitted inhibition curve with a large enough effect in the signal ratio in the repeat runs, with a control signal flat; the % refers to the signal ratio). Summed up:
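Human DRD2 antagonist qHTS measuring cAMP by HTRF. The cells are exposed to compound for 10 min, then to NKH477 (200 nM) and quinpirole (12 nM) for 30 min at RT, with Ro20-1724 (0.1 mM) present throughout.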

Test [19] concerns the target Beta-2 adrenergic receptor (Homo sapiens) (UniProt P07550). Nature of the test: Adrenergic beta2 receptor (ADRB2) small molecule antagonists, cell-based qHTS assay (AID 1963592). Further: series mostly up to about 92 µM; nearly all actives have a fitted effect of over 50% in size. In a few lines:
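Cells (CHO, stable ADRB2 overexpression) incubated 18-20hr at 37C; compounds added from DMSO; agonist mix (1nM isoproterenol, 100uM IBMX, 25uM Ro-20-1724) added; 0.5hr RT; d2-cAMP and anti-cAMP-cryptate added; 1hr RT; 665/615 nm read.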

Values without a mark were called inactive. Records with an inconclusive call do not appear. Active and inactive are the calls of the source. Unless noted, the call rests on the fitted dose curve.

Sequence of Gonadotropin-releasing hormone receptor (Homo sapiens) (P30968 whole entry, looked up): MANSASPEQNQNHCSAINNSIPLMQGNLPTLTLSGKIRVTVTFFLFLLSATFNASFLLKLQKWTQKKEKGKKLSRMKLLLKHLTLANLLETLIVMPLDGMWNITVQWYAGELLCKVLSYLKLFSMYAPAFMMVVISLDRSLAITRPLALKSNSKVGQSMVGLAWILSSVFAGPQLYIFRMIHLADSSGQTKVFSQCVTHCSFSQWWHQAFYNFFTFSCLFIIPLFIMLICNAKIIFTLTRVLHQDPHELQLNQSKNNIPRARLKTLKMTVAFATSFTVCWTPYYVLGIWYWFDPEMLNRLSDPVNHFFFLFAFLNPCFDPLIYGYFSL
Sequence of D(2) dopamine receptor (Homo sapiens) (P14416 whole entry, looked up): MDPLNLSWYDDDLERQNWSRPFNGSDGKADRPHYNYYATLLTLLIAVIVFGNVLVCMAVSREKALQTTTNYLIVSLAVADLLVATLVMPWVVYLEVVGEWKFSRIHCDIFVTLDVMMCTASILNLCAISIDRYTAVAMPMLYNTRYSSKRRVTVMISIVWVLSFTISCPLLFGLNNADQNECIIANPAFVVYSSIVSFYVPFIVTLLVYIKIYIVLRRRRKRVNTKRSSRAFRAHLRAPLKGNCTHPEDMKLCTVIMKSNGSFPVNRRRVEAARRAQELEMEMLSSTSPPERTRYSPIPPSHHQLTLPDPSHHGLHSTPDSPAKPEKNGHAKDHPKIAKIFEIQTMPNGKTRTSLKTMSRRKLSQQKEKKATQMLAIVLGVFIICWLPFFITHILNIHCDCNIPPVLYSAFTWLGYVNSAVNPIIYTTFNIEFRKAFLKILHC
Sequence of Beta-2 adrenergic receptor (Homo sapiens) (P07550 whole entry, looked up): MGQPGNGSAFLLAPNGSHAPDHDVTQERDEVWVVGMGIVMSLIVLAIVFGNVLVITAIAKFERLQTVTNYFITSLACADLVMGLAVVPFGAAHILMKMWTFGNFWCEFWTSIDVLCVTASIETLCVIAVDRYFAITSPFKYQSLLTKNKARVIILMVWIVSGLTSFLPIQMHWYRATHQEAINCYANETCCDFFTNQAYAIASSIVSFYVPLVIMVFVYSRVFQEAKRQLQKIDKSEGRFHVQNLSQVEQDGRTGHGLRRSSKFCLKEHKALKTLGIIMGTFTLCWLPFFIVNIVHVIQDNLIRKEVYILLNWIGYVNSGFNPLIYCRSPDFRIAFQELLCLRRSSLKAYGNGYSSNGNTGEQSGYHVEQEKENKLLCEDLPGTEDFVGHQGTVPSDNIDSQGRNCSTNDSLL
Sequence of Muscarinic acetylcholine receptor M1 (Homo sapiens) (P11229 whole entry, looked up): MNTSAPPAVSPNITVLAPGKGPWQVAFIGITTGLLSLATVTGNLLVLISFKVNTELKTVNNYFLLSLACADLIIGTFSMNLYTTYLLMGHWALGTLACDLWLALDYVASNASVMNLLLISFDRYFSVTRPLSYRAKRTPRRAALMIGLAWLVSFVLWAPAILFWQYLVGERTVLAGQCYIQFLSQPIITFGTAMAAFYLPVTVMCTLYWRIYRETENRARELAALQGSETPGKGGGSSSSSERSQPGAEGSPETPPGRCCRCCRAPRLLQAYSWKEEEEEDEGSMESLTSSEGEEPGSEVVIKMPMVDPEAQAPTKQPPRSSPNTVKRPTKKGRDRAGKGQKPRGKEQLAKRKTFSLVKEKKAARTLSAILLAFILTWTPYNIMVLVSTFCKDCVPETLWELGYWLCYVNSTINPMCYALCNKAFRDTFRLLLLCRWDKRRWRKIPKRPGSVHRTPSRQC
Sequence of 5-hydroxytryptamine receptor 2A (Homo sapiens) (P28223 whole entry, looked up): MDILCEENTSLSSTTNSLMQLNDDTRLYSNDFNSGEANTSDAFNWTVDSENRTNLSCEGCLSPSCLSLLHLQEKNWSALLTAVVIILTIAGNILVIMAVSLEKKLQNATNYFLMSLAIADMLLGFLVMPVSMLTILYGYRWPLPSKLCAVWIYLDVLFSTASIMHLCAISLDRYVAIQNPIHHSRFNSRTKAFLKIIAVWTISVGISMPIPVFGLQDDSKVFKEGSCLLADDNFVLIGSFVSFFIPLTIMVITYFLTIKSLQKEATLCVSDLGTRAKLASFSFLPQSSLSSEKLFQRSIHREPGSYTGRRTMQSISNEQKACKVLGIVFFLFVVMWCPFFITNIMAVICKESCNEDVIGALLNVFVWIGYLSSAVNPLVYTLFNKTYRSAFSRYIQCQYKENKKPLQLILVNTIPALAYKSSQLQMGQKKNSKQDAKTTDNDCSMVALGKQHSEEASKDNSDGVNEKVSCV
Sequence of KiSS-1 receptor (Homo sapiens) (Q969F8 whole entry, looked up): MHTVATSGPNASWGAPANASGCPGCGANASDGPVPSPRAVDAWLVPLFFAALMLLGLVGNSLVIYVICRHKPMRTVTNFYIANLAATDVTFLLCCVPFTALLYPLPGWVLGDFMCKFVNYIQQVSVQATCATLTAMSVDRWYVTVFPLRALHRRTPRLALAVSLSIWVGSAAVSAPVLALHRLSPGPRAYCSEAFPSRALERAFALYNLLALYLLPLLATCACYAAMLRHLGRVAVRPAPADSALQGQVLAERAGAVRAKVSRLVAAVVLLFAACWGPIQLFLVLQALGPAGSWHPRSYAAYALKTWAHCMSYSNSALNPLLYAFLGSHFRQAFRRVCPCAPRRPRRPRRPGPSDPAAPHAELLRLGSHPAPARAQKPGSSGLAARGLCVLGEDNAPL

Take `Cc1ccccc1C(=O)O`: the Potency result in test [1], in test [2], in test [3], in test [6], in [7] and in test [8] was “inactive” in each case. Besides, the Potency entry in test [9], in [10], in [11], in [12], in test [13] and in [14] was “inactive” in each case. Besides, the Potency result in test [15], in test [16], in test [17] and in test [18] was “inactive” in each case. Further, the outcome in test [4] and in [5] was inactive.
On to `CC(CNC1CCCCC1)OC(=O)c1ccccc1` (centres undefined), for which the Potency result in test [1], in test [2], in test [3], in test [6], in test [7] and in test [8] was “inactive” throughout. Besides, the Potency result in test [9], in test [10], in test [11], in [12], in [13] and in [14] was “inactive” throughout. Also, the Potency result in test [15], in test [16], in test [19], in [17] and in test [18] was “inactive” each time. The result in test [4] and in test [5] was inactive.
Take `CC(C(O)c1ccc(O)cc1)N1CCC(Cc2ccccc2)CC1` (centres undefined): the Potency entry in test [1], in test [2], in test [3], in test [6], in [7] and in test [8] was “inactive” throughout. Also, the Potency result in test [9], in test [10], in [11], in test [13], in test [14] and in test [15] was “inactive” each time. For the same compound, the Potency result in test [16] and in test [18] was “inactive” in each case. The result in test [4] and in test [5] was inactive. The Potency in [12] was 16.3 µM (active).
Regarding `COc1c(Br)cc(Br)c(C)c1Br`, the Potency entry in [1], in [2], in [3], in [6], in [7] and in test [8] was “inactive” throughout. Also, the Potency result in test [9], in test [10], in test [11], in [12], in [13] and in [14] was “inactive” each time. In addition, the Potency result in [15], in [16], in test [19], in [17] and in test [18] was “inactive” each time. Besides, the result in test [4] and in test [5] was inactive.
With `Nc1ccc(C(=O)NCC(=O)O)cc1`, the Potency entry in [1], in test [2], in test [3], in [6], in test [7] and in test [8] was “inactive” each time. Also, the Potency result in test [9], in [10], in [11], in test [12], in [13] and in test [14] was “inactive” each time. Besides, the Potency entry in test [16], in [19] and in test [17] was “inactive” in each case. In addition, the result in test [4] and in test [5] was inactive.
`CCC(C)(C)C(=O)O`: the Potency entry in [1], in test [2], in test [3], in test [6], in test [7] and in test [8] was “inactive” in each case. Moreover, the Potency result in [9], in test [10], in test [11], in [12], in [13] and in test [15] was “inactive” each time. Moreover, the Potency result in test [16], in test [19], in test [17] and in [18] was “inactive” each time. Also, the outcome in test [4] and in test [5] was inactive.
Regarding `CC(=O)OC(C)(C)C`, the Potency entry in [1], in test [2], in test [3], in test [6], in test [7] and in test [8] was “inactive” each time. Moreover, the Potency entry in test [9], in test [10], in test [11], in test [12], in test [13] and in test [14] was “inactive” in each case. For the same compound, the Potency entry in test [15], in test [16], in test [19], in [17] and in test [18] was “inactive” in each case. Besides, the result in test [4] and in [5] was inactive.
Turning to `c1ccc(CCNc2nc(-c3ccccc3)cs2)cc1`, the Potency result in test [1], in [3], in test [6], in test [7], in test [8] and in test [9] was “inactive” throughout. The Potency result in [10], in test [11], in test [12], in test [13], in test [14] and in test [15] was “inactive” in each case. The Potency result in [16] and in test [17] was “inactive” each time. In addition, the Potency in [2] was 0.596 µM (active). Further, the result in [4] and in [5] was inactive.
